# In PubChem BioAssay AID1159580 (chemical genetic matrix, 2015):
# Among all 5,500 compounds or so, about 2,000 (36%) were called active. Another 18% or so got no clear call; they are omitted. The list shows a part of the results. A number with no mark means an inactive call. No stated cut-off is given here; in the data, active means normalized growth mostly below about 0.91 (no sharp cut-off); inconclusive means no clear call, values can overlap the other calls; inactive means mostly above about 0.92.
# Test: chemical genetic growth profiling, strain panel (AID 1159580);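 further: tested at 20 µM; growth read once vehicle control cultures reached saturation at 30 °C; 1 = growth at the plate median or of vehicle wells; lower values mean less growth of the strain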
# Conditions: S. cerevisiae deletion strains, growth OD
# [1] = locus YHR030C, strain SLT2, hits give low values
# [2] = locus YHR079C, strain IRE1, hits give low values
# [3] = locus YJL095W, strain BCK1, hits give low values
# [4] = locus YJR066W, strain TOR1, hits give low values
# [5] = locus YLR113W, strain HOG1, hits give low values
# [6] = locus YNL183C, strain NPR1, hits give low values
# [7] = locus YOR231W, strain MKK1, hits give low values
# [8] = locus YPL256C, strain CLN2, hits give low values
smiles,measurement,setting,value
Cc1cc2nc3c(=O)[nH]c(=O)nc-3n(C[C@@H](O)[C@@H](O)[C@@H](O)COP(=O)(O)O)c2cc1C,normalized growth,[1],1.04
same,normalized growth,[2],1.04
same,normalized growth,[3],1.03
same,normalized growth,[4],0.966
same,normalized growth,[5],1.03
same,normalized growth,[6],0.97
same,normalized growth,[7],1.04
same,normalized growth,[8],1.04
Cc1cc2nc3c(=O)[nH]c(=O)nc-3n(CC(O)C(O)C(O)CO)c2cc1C (configuration not stated),normalized growth,"locus YAL021C, strain ccr4, hits give low values",0.995
same,normalized growth,"locus YAL026C, strain drs2, hits give low values",0.981
same,normalized growth,"locus YAL030W, strain snc1, hits give low values",0.944
same,normalized growth,"locus YBL061C, strain skt5, hits give low values",0.988
same,normalized growth,"locus YBR009C, strain hhf1, hits give low values",0.954
same,normalized growth,"locus YBR023C, strain chs3, hits give low values",1.01
same,normalized growth,"locus YBR171W, strain sec66, hits give low values",0.962
same,normalized growth,"locus YBR231C, strain swc5, hits give low values",1.01
same,normalized growth,"locus YBR279W, strain paf1, hits give low values",1
same,normalized growth,"locus YCL011C, strain gbp2, hits give low values",0.987
same,normalized growth,"locus YCL016C, strain dcc1, hits give low values",1.05
same,normalized growth,"locus YCL069W, strain vba3, hits give low values",0.959
same,normalized growth,"locus YCR088W, strain abp1, hits give low values",0.974
same,normalized growth,"locus YDL005C, strain med2, hits give low values",0.99
same,normalized growth,"locus YDL040C, strain nat1, hits give low values",0.982
same,normalized growth,"locus YDR001C, strain nth1, hits give low values",0.982
same,normalized growth,"locus YDR069C, strain doa4, hits give low values",0.964
same,normalized growth,"locus YDR137W, strain rgp1, hits give low values",1.05
same,normalized growth,"locus YDR159W, strain sac3, hits give low values",0.9
same,normalized growth,"locus YDR195W, strain ref2",1.01
same,normalized growth,"locus YDR297W, strain sur2, hits give low values",0.955
same,normalized growth,"locus YDR334W, strain swr1, hits give low values",0.932
same,normalized growth,"locus YDR335W, strain msn5, hits give low values",1.02
same,normalized growth,"locus YDR392W, strain spt3, hits give low values",0.91
same,normalized growth,"locus YEL003W, strain gim4, hits give low values",0.907 (active)
same,normalized growth,"locus YEL037C, strain rad23, hits give low values",0.974
same,normalized growth,"locus YEL061C, strain CIN8 (second series), hits give low values",0.962
same,normalized growth,"locus YER015W, strain faa2, hits give low values",0.97
same,normalized growth,"locus YER016W, strain bim1, hits give low values",0.994
same,normalized growth,"locus YER111C, strain swi4, hits give low values",1
same,normalized growth,"locus YER155C, strain BEM2 (second series), hits give low values",0.912
same,normalized growth,"locus YFR010W, strain ubp6, hits give low values",0.91
same,normalized growth,"locus YGL167C, strain pmr1, hits give low values",0.958
same,normalized growth,"locus YGL173C, strain kem1, hits give low values",0.974
same,normalized growth,"locus YGL227W, strain vid30, hits give low values",0.98
same,normalized growth,"locus YGL240W, strain doc1, hits give low values",0.927
same,normalized growth,"locus YGL253W, strain hxk2, hits give low values",1.01
same,normalized growth,"locus YHR013C, strain ard1, hits give low values",0.992
same,normalized growth,"locus YHR027C, strain rpn1, hits give low values",0.959
same,normalized growth,[1],0.959
same,normalized growth,[2],0.968
same,normalized growth,"locus YHR142W, strain chs7, hits give low values",1.01
same,normalized growth,"locus YJL092W, strain hpr5, hits give low values",0.98
same,normalized growth,"locus YJL095W, strain BCK1 (second series), hits give low values",0.985
same,normalized growth,[3],0.966
same,normalized growth,"locus YJL115W, strain asf1, hits give low values",0.969
same,normalized growth,"locus YJL129C, strain trk1, hits give low values",0.996
same,normalized growth,"locus YJL154C, strain vps35, hits give low values",0.967
same,normalized growth,"locus YJL164C, strain tpk1, hits give low values",0.924
same,normalized growth,"locus YJL166W, strain qcr8, hits give low values",0.94
same,normalized growth,"locus YJL187C, strain SWE1, hits give low values",0.974
same,normalized growth,[4],0.926
same,normalized growth,"locus YKL160W, strain elf1, hits give low values",1.03
same,normalized growth,"locus YKR026C, strain gcn3, hits give low values",0.982
same,normalized growth,"locus YKR091W, strain srl3, hits give low values",0.985
same,normalized growth,"locus YLL001W, strain dnm1, hits give low values",0.95
same,normalized growth,"locus YLL026W, hits give low values",0.973
same,normalized growth,"locus YLL041C, strain sdh2, hits give low values",1
same,normalized growth,"locus YLR027C, strain aat2, hits give low values",0.98
same,normalized growth,[5],0.957
same,normalized growth,"locus YLR221C, strain rsa3, hits give low values",0.937
same,normalized growth,"locus YLR258W, strain gsy2, hits give low values",1
same,normalized growth,"locus YLR262C, strain YPT6 (second series), hits give low values",0.988
same,normalized growth,"locus YLR320W, strain mms22, hits give low values",0.956
same,normalized growth,"locus YLR342W, strain FKS1, hits give low values",0.964
same,normalized growth,"locus YLR357W, strain rsc2, hits give low values",0.9
same,normalized growth,"locus YLR370C, strain arc18, hits give low values",1.01
same,normalized growth,"locus YLR384C, strain iki3, hits give low values",1.01
same,normalized growth,"locus YML120C, strain ndi1, hits give low values",0.918
same,normalized growth,"locus YMR058W, strain fet3, hits give low values",0.941
same,normalized growth,"locus YMR125W, strain sto1, hits give low values",0.985
same,normalized growth,"locus YMR129W, hits give low values",1
same,normalized growth,"locus YMR205C, strain PFK2, hits give low values",1
same,normalized growth,"locus YMR231W, strain pep5, hits give low values",0.968
same,normalized growth,"locus YNL071W, strain lat1, hits give low values",0.972
same,normalized growth,[6],0.933
same,normalized growth,"locus YNL209W, strain ssb2, hits give low values",1
same,normalized growth,"locus YNL248C, strain rpa49, hits give low values",0.997
same,normalized growth,"locus YNL322C, strain KRE1 (second series), hits give low values",0.996
same,normalized growth,"locus YNR049C, strain mso1, hits give low values",0.994
same,normalized growth,"locus YOR001W, strain rrp6, hits give low values",0.908
same,normalized growth,"locus YOR070C, strain gyp1, hits give low values",0.984
same,normalized growth,"locus YOR080W, strain dia2, hits give low values",0.989
same,normalized growth,"locus YOR083W, strain WHI5, hits give low values",0.951
same,normalized growth,"locus YOR106W, strain vam3, hits give low values",0.96
same,normalized growth,[7],0.966
same,normalized growth,"locus YOR265W, strain rbl2, hits give low values",0.973
same,normalized growth,"locus YOR270C, strain vph1, hits give low values",0.965
same,normalized growth,"locus YOR290C, strain snf2, hits give low values",1.01
same,normalized growth,"locus YPL051W, strain arl3, hits give low values",1.01
same,normalized growth,"locus YPL078C, strain atp4, hits give low values",1.02
same,normalized growth,"locus YPL106C, strain sse1, hits give low values",0.951
same,normalized growth,"locus YPL240C, strain hsp82, hits give low values",0.996
same,normalized growth,[8],0.98
